The results in this text go back to PubChem BioAssay AID2244 (Southern Research Specialized Biocontainment Screening …, 2010).

Results with a measured potency or affinity are listed apart. Unmarked numbers belong to inactive results.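 How the source made its calls: active means viability below 70% at one or more tested concentrations; inactive means viability above 70% at every concentration.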

The assay in a line: host cell viability loss, Vero E6 – synthesized analogs, cytotoxicity control for West Nile virus antiviral project, SAR follow-up (AID 2244). The following applies: CellTiter-Glo luminescence, 72 h, stronger effect = lower value; at 40 µM unless noted.
As for `Cc1ccc2nc3n(c(=O)c2c1)CCC3`, the minimum viability was 76.4% [at 0.078 µM].

As for `O=[N+]([O-])c1ccc2c(c1)C(O)N1CCCC1=N2` (stereo not given), the minimum viability is 76.7% [at 0.078 µM].

As to `Cc1cccc2c(=O)n3c(nc12)CCC3`, the minimum viability was 75.1% [at 0.078 µM].

In the case of `O=c1c2cccc(Cl)c2nc2n1CCC2`, the minimum viability was 79.7% [at 5 µM].

`COc1ccccc1NC(=O)CSc1nc2ccccc2c(=O)n1-c1ccc(F)cc1`: the minimum viability is 78.4%.

For `O=c1c2cc([N+](=O)[O-])ccc2nc2n1CCC2`, the minimum viability is 78.7%.

As for `O=c1c2cc(I)ccc2nc2n1CCC2`, the minimum viability is 72.6%.

As for `O=C(CSc1nc2ccccc2c(=O)n1-c1ccc(F)cc1F)Nc1ccc(N2CCOCC2)cc1`, the minimum viability was 70.7%.

Regarding `c1ccc2c(c1)CN1CCCC1=N2`, the minimum viability was 89.1% [at 20 µM].

`CC(=O)Nc1ccc2nc3n(c(=O)c2c1)CCC3`: the minimum viability was 79.7% [at 0.625 µM].

As to `Cc1cccc2nc3n(c(=O)c12)CCC3`, the minimum viability was 78.3% [at 0.625 µM].

As for `CCOC(=O)C1(Cc2ccccc2C(F)(F)F)CCN(C2CCN(C(C)=O)CC2)CC1`, the minimum viability was 87% [at 80 µM].

Turning to `COc1ccc(-c2csc(N(CCCBr)C(=O)c3ccccc3Cl)n2)cc1`, the minimum viability is 70.2%.

Turning to `O=c1c2c(F)cccc2nc2n1CCC2`, the minimum viability is 80.3% [at 2.5 µM].

Take `COc1ccc(-c2csc(N(C)C(=O)c3ccccc3Cl)n2)cc1`: the minimum viability was 78.5%.

Regarding `CC1CC(C)CN(C(=O)CSc2nc3ccccc3c(=O)n2-c2ccc(F)cc2)C1` (stereo not given), the minimum viability is 74.6%.

Consider `COc1ccc(NC(=O)CSc2nc3ccccc3c(=O)n2-c2ccc(F)cc2)cc1`, for which the minimum viability was 70.1%.

As to `COc1cccc(-n2c(SCC(=O)Nc3ccc4c(c3)CCC4)nc3ccccc3c2=O)c1`, the minimum viability was 74.6%.

For `Nc1ccc2nc3n(c(=O)c2c1)CCC3`, the minimum viability was 76.6%.

With `CC1(O)c2cc(Br)ccc2N=C2CCCN21` (stereo not given), the minimum viability was 74.6% [at 0.156 µM].
